TDP1 cell CPT: growth inhibition of DT40 Tdp1-/-;hTDP1 cells with camptothecin (screen for TDP1 inhibitors); chicken DT40 Tdp1-/-;hTDP1 cells + 20 nM CPT, ATP luminescence, 48 h; Potency, µM (highest dose often 46.2 µM), without a hit: top-dose activity change, negative = growth inhibition, most hits filed as inhibitors; hit rate 12% among 420,000; AID 686979; also: potency is read from the fitted curve at half-maximal effect; nearly all actives have a fitted effect of over 55% in size
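Cell growth measured by CellTiter-Glo luminescence after a minimum 48 h, 37 C compound exposure with 20 nM CPT in Tdp1-knockout DT40 cells stably expressing hTDP1, seeded 400/well; qHTS titration format.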
IL-1B inflam inh: blocks inflammasome-driven IL-1 beta release; THP-1 LPS/ATP IL-1B secretion, AlphaLISA, 16 h; hits give low values; activity change, % at 57.5 µM; hit rate 4.7% among 360,000; AID 743279; in the data active = activity change below about -50%; inconclusive = mostly about -30% to -49%
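THP-1 cells pretreated 1 hr with compounds (up to 57.5 uM final), then stimulated with LPS (250 ng/mL final) plus ATP (1.25 mM final); secreted IL-1B measured by AlphaLISA after 16 hr, decreased signal indicating inhibition.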
HT1080-NT tox: kills 2HG-producing HT-1080-NT fibrosarcoma cells; HT-1080-NT fibrosarcoma viability, CellTiter-Glo ATP luminescence, 48 h; Potency, µM (series often up to 46.1 µM), for the others: at the highest dose activity, negative = less viability, actives largely listed as cytotoxic; AID 686970; hit rate 1.6% among 360,000;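 also: NT is the 2HG producing partner of a matched IDH1 knockdown line; potency is read from the fitted curve at half-maximal effect; 0% = DMSO-treated cells and -100% = media-only wells without cells; nearly all actives have a fitted effect of over 55% in size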
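750 cells/well, RPMI + 5% FBS; 2 h settle, compound pin-transfer, 48 h at 37 degrees C. CellTiter-Glo 10 min RT, luminescence. Normalized to DMSO and media-only wells.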
HT1080 IDH1KD tx: toxicity to HT-1080 IDH1 knockdown cells (counter line); HT-1080 IDH1 knockdown viability, ATP luminescence, 48 h; Potency, µM (series often up to 46.1 µM), inactives show top-dose activity, negative = toxicity, usual class: cytotoxic; hit rate 2% among 360,000;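 also: potency is read from the fitted curve at half-maximal effect; 0% = DMSO wells and -100% = cell-free medium wells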
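Luminescent ATP read-out (CellTiter-Glo, 10 min at room temperature) after 48 h compound exposure at 37 °C gave viability of IDH1-knockdown HT-1080 cells. Activity was normalised to DMSO and cell-free wells, then fitted as concentration-response curves.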
TDP1 cell noCPT: qHTS for Inhibitors of human tyrosyl-DNA phosphodiesterase 1 (TDP1): qHTS in cells in absence of CPT; DT40 Tdp1-/- hTDP1 cells, no CPT, ATP luminescence, 48 h; Potency, µM (titrated, usually from 46.2 µM), inactives show at the highest dose activity change, negative = growth inhibition, hits mostly inhibitors; hit rate 15% among 420,000; also: potency is read from the fitted curve at half-maximal effect; nearly all actives have a fitted effect of over 55% in size
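Growth of hTDP1-complemented DT40 Tdp1-knockout cells is measured by ATP luminescence after at least 48 hr compound exposure at 37 °C, with DMSO substituting for the 20 nM CPT used in the parallel screen.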
ELG1 repair inh: blocks ELG1-dependent DNA repair in HEK293T cells; AID 504467; Potency, µM (highest dose often 46.1 µM), inactives show at the top dose activity change, negative = inhibition, usual class: inhibitors; HEK293T ELG1-luciferase reporter, luminescence, 16 h; DNA damage induced by 5-fluorouridine; hit rate 2.3% among 330,000; also: potency is read from the fitted curve at half-maximal effect; nearly all actives have a fitted effect of over 55% in size
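Reporter activity after DNA damage by 5-fluorouridine is monitored. Compound-treated cells incubate 16 hr at 37 °C, then ONE-Glo is added for 30 min before luminescence reading.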
* = called active by the depositor; ? = inconclusive; . = no result given; [ ] = dose if it differs, or a comment. The list is not random: actives were taken first. Their share in the collection is about 19%. Unless noted, calls follow the shape of the dose curve; as a rule, active = well fitted curve in the direction sought with a large enough effect; inconclusive = small, poorly fitted or top-dose-only effect, or another doubt; inactive = no such curve, though single readings can be large; an effect the other way counts as inactive or inconclusive. Unless noted, % is scaled to controls: 0 for no effect and ±100 for the full control effect.

SMILES | TDP1 cell CPT | IL-1B inflam inh | HT1080-NT tox | HT1080 IDH1KD tx | TDP1 cell noCPT | ELG1 repair inh
COc1ccc(S(=O)(=O)N2CCN(CC(=O)c3[nH]c(C)c(C(C)=O)c3C)CC2)cc1OC | -5% | 0 | 0% | -3% | ? | 15%
NCc1ccccc1CC(=O)N[C@@H]1C(=O)N2C(C(=O)O)=C(CSc3nnnn3CC(=O)O)CS[C@H]12 | 13%[21.1 µM] | . | . | . | 0%[21.1 µM] | .
c1cncc(-c2csc(-c3cccnc3)n2)c1 | -14% | -25 | 17% | 3% | -15% | -4%
COc1ccc(-c2onc(C)c2-c2cscn2)c(O)c1 | 6% | 15 | 9% | 5% | -1% | -17%
CN(C)CCN(C(=O)c1ccc2ccccc2c1)c1nc2c(F)cccc2s1 | -26% | -21 | 0% | 6% | 5% | 0%
CCCCNCCOCCOc1ccc(Cl)cc1Br | 21µM* | ? | ? | ? | 33µM* | -10%
COc1ccc2nc3n(c(=O)c2c1)-c1cc2ccccc2cc1C(=O)NC3Cc1ccc(O)cc1 (stereo unspecified) | ? | -23 | 6.5µM* | 3.3µM* | 18µM* | .
CCN(CC(=O)Nc1ccccc1OC)C(=O)c1ccc(NS(=O)(=O)c2ccc(C(C)=O)cc2)cc1 | 1% | -2 | -7% | -3% | -14% | 2%
Cc1ccc(C(=O)NCc2ccccc2CN2CCCC2)cc1S(=O)(=O)N1CCOCC1 | ? | -2 | -13% | -5% | 2% | 0%
O=C(N/N=C/c1ccccn1)c1cc([N+](=O)[O-])cc([N+](=O)[O-])c1 | ? | 100 | -11% | -9% | 21µM* | 7%
C=CC[C@@H]1C=C[C@H](O/N=C/c2ccc(C(=O)N3[C@H](c4ccc(C)cc4)[C@@H](C)CC[C@H]3C(=O)OC)cc2)[C@@H](CO)O1 | . | . | . | . | . | 18µM*
COc1ccc(CCNC(=S)N2CCC(Cc3ccccc3)CC2)cc1OC | -6% | -8 | -19% | -23% | ? | 9.2µM*
COc1ccc(S(=O)(=O)Nc2ccc(Cc3ccncc3)cc2)cc1OC | 12µM* | ? | -22% | -21% | 15µM* | -20%
CC(C)(C)c1ccc(C(=O)O/N=C(\N)c2ccccn2)cc1 | 23µM* | -65* | ? | ? | -22% | ?
CC(C)c1ccc(C(=O)C[N+]2(C)CCOCC2)cc1 | -10% | . | . | . | -18% | .
CCN(c1cccc(C)c1)S(=O)(=O)c1cc2c3c(c1)CCC(=O)N3CCC2 | ? | -2 | -10% | -1% | ? | 5%
COCC(=O)N1CCCC(C(=O)c2ccc(Oc3ccccc3)cc2)C1 (stereo unspecified) | ? | 0 | -16% | -1% | 8.2µM* | -6%
CCN(CC)S(=O)(=O)c1ccc(O)c(NC(=O)c2cc(-c3cc(OC)c(OC)c(OC)c3)nc3ccccc23)c1 | ? | -22 | ? | ? | 21µM* | 16µM*
CCCCN(CCCC)S(=O)(=O)c1ccc2oc(C(=O)NCc3ccccc3)c(C)c2c1 | 10µM* | . | . | . | 15µM* | .
O=C(NN=Cc1ccccc1OC(F)F)c1ccc(NS(=O)(=O)c2cccs2)cc1 | ? | 0 | -21% | ? | ? | ?
COc1ccc(CNS(=O)(=O)c2cc3c(cc2Cl)N(C(C)=O)CCO3)cc1 | -23% | . | . | . | ? | .
N#CC1=C(c2ccccc2)/C(=C/c2ccccc2)OC1=O | 23µM* | -104* | 10% | 1% | 18µM* | ?
Cc1ccc(-c2ccc(=O)n(CC(=O)Nc3ccc(C)cc3Cl)n2)cc1 | -15% | . | . | . | -26% | .
Cc1ccc(-c2noc(C(C)NS(=O)(=O)c3ccc(C)cc3)n2)cc1 (stereo unspecified) | ? | . | . | . | 21µM* | .
COCCCNC(=O)COc1ccc(Br)cc1Cl | -5% | -11 | 21% | 12% | -2% | ?
N#Cc1ccc(-c2nc3ccccc3nc2-c2ccccc2)cc1C#N | ? | 0 | 10% | 18% | 18µM* | 16µM*

Screening data from PubChem.
